miR122 inh: miR-122 Renilla sensor signal increase in Huh7, primary screen, miR-122 inhibitor project, cell-based, single point, plate reader; 340,000 compounds, 0.3% hits; Huh7 miR-122 Renilla luciferase sensor, 48 h; neutral wells = 0, positive control = 100; activation (reporter increase), % at 12.5 µM; AID 602342, 2012;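 active means mean replicate activation score at least 90 and every replicate individually at or above 90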;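 further: higher luciferase means less miR-122 activity so hits act as miR-122 inhibitors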
Statin myotox sup: suppressors of statin myotoxicity in C2C12 myotubes, primary screen, cell-based, single point, plate reader; AID 602340, 2012; C2C12 myotubes + simvastatin, ATP luminescence, 48 h; scaled: DMSO 0, geranylgeraniol control 100; rescue of ATP level, % at 7.49 µM; 330,000 compounds, 0.78% hits;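 active means mean ATP rescue above about 67%, or every replicate alone reaching that limit, limit read from the data, passing the limit was not always enough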;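 further: myotubes were challenged with 10 µM simvastatin during compound exposure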
NSD2 HMT inh: NSD2 histone methyltransferase inhibitors, primary screen, biochemical, AlphaScreen, single concentration, set 2; Histone-lysine N-methyltransferase NSD2 (Homo sapiens), O96028; NSD2 peptide methylation, 120 min; inhibition, % at 12.5 µM; 310,000 compounds, 0.54% hits; AID 743445, 2014; in the data active means inhibition above about 50%
Target sequence (O96028 whole entry, looked up): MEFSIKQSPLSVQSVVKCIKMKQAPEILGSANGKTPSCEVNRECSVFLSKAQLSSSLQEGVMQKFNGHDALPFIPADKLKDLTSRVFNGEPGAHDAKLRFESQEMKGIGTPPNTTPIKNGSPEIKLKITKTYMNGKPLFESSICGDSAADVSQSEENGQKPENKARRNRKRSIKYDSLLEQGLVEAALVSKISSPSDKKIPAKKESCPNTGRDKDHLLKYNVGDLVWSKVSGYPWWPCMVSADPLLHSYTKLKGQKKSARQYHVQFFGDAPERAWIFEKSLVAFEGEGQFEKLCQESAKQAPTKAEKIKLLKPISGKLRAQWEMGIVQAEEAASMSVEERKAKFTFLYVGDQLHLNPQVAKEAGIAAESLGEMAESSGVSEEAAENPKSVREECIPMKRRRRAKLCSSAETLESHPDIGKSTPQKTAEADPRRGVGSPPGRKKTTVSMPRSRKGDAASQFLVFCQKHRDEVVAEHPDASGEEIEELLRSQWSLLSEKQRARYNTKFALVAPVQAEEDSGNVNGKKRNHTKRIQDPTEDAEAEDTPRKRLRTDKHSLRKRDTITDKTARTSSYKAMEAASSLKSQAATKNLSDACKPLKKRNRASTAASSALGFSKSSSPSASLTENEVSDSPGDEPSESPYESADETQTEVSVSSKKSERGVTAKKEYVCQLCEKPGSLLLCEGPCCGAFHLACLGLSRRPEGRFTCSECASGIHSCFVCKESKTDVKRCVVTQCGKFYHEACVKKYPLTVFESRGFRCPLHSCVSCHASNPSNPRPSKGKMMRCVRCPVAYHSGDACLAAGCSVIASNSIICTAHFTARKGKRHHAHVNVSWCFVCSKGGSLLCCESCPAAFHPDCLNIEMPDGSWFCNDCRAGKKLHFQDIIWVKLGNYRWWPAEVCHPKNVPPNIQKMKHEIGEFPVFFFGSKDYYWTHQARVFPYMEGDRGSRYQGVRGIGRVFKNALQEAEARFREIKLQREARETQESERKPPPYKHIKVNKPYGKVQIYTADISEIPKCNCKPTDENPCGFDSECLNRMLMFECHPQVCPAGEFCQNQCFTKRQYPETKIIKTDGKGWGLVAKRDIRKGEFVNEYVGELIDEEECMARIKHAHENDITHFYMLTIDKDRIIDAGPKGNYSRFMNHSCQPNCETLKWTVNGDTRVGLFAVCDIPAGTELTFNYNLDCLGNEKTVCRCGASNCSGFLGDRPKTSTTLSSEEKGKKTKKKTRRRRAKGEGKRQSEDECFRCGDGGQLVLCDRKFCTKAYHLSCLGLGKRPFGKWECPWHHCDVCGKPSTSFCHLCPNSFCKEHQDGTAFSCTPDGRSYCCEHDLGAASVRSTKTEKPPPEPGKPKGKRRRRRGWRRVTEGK
PglD DTNB: C. jejuni PglD acetyltransferase inhibitors, primary screen, biochemical, DTNB colorimetric, single point. UDP-N-acetylbacillosamine N-acetyltransferase PglD (Campylobacter jejuni). purified PglD enzyme, DTNB colorimetric CoA detection. inhibition, % at 12.5 µM. 360,000 compounds, 0.098% hits. AID 602405, 2012; in the data active means inhibition above about 16%, passing the limit was not always enough
The depositor's hits bear a star; / = no result given; + = active, no number; [ ] = another dose, or the depositor's remark. This is a sample that favours compounds with a hit; in the whole collection about 1.2% have one here.

SMILES	miR122 inh	Statin myotox sup	NSD2 HMT inh	PglD DTNB
CC(=O)N1CCOc2ccc(S(=O)(=O)Nc3cccc(C)c3)cc21	130.2*	5.7	-6.1	/
O=S(=O)(NC1CC2CCC1C2)c1ccc2c(c1)OCCO2 (configuration not stated)	126.1*	3.5	-10.9	-0.7
Cc1cc(NC(=O)COC(=O)C2CCN(S(=O)(=O)c3c(Cl)cccc3Cl)CC2)no1	6.0	108.7*	-0.3	1.4
Cc1ccccc1C(=O)Nc1ccc(Br)c(C)n1	127.9*	-10.3	-3.8	-1.6
CC(C)n1cc(/C=C2\NC(=O)N(c3cccc(Cl)c3)C2=O)c2ccccc21	4.3	115.4*	-0.3	-4.1
CC(C)COc1cc(=O)[nH]c(SCC(C)C)n1	-2.5	147.9*	6.5	-0.8
CN(C)CCCNC(=O)[C@H]1[C@H](CO)[C@H]2Cn3c(ccc(C4=CCCCC4)c3=O)[C@@H]1N2Cc1cocn1	1.7[16.7 µM]	0.0	/	-1.8
CCOC(=O)c1c(-c2ccccc2)csc1/N=C/C1C(=O)CC(C)(C)CC1=O	/	/	-3.9	/
C[C@@H]1CN([C@H](C)CO)C(=O)c2cc(C#CC3CCCC3)cnc2O[C@H]1CN(C)C(=O)Cc1ccccn1	-10.5[16.7 µM]	25.4	/	5.2
Cc1ccc(CNC(=O)C2CCCC2)cc1	-1.7	-2.9	-2.5	-4.9
O=C(Nc1cccc(-n2cnnn2)c1)c1ccco1	-10.2	110.5*	1.1	5.0
CCCn1c(NC(=O)c2ccco2)nc2ccccc21	40.8	102.3*	-0.7	4.1
Cc1nnc(SCC(=O)NCc2ccco2)n1-c1ccccc1	1.8	1.0	0.2	0.6
CC(=O)N(C)C[C@@H]1[C@@H](c2ccc(-c3cccnc3)cc2)[C@H](CO)N1C(=O)C1CC1	258.3*[16.7 µM]	-7.0	/	1.7
CCC(=O)Nc1ccc2c(c1)OC[C@H](C)N(C(C)=O)C[C@@H](C)[C@@H](OC)CN(C)C2=O	2.1[16.7 µM]	-8.7	/	-4.6
C=CCN=C1SC(C)C(=O)N1S(=O)(=O)c1ccccc1 (configuration not stated)	-7.2	109.5*	-11.0	-3.6
COc1cccc(NS(=O)(=O)c2ccc(Br)s2)c1	218.3*	7.2	-1.4	/
Cc1ccccc1OC1C(=O)N(Cc2ccc3c(c2)OCO3)C1c1sccc1C (configuration not stated)	157.9*	-17.6	0.1	/
CCOC(=O)c1sc2nc(C3CC3)cc(-c3ccc(OC)cc3)c2c1N	-5.7	98.1*	-1.7	-3.7
CC(C)N1C(=O)CC(Nc2ccc(N3CCOCC3)cc2)C1=O (configuration not stated)	182.9*	-22.5	14.7	-10.6
COc1ccc(S(=O)(=O)N2C[C@H](O)COC[C@H]3O[C@H](CC(=O)N(C)C)CC[C@@H]32)cc1	8.5[16.7 µM]	12.5	/	7.1
CC(C)Cc1nnc(NC(=O)Cc2ccccc2[N+](=O)[O-])s1	126.1*	-3.1	-2.9	-5.1
C[C@H](CO)N1C[C@H](C)[C@H](CN(C)C(=O)Nc2ccc3c(c2)OCO3)Oc2ncc(C#Cc3ccc(F)cc3)cc2C1=O	-10.9[16.7 µM]	74.1*	/	-2.4
CCCN1[C@@H]2c3ccc(-c4ccccc4OC)c(=O)n3C[C@@H]2[C@@H](CO)[C@@H]1C(=O)OC	-2.1[16.7 µM]	-22.2	/	-1.2
Cc1noc(C)c1S(=O)(=O)Nc1ccc2c(c1)CC(=O)N([C@H](C)CO)C[C@@H](C)[C@@H](CN(C)Cc1ccc(Cl)c(Cl)c1)O2	1.5[16.7 µM]	96.9*	/	0.3
SMILES	miR122 inh	Statin myotox sup	NSD2 HMT inh	PglD DTNB
COc1ccc(C(=O)NN(C)c2nc(-c3ccccc3)nnc2C(F)(F)F)cc1	21.2	74.1*	12.9	-4.2
CCOC(=O)C(Oc1ccc2c(-c3ccccc3)cc(=O)oc2c1C)c1ccccc1 (configuration not stated)	2.0	/	-2.5	-3.7
C[C@@H]1CCCCO[C@H](CN(C)C(=O)Cc2ccccc2)[C@@H](C)CN([C@H](C)CO)C(=O)c2cc(NC(=O)c3ccncc3)ccc2O1	8.4[16.7 µM]	/	/	0.8
CCOc1ncnc2c1[nH]c1ccccc12	-7.4	130.9*	-5.5	-2.5
CO[C@H]1CN(C)C(=O)c2cc(NS(=O)(=O)c3ccc(C)cc3)ccc2OC[C@@H](C)N(C)C[C@@H]1C	-3.7[16.7 µM]	-17.3	/	1.5
CC(C)C[C@@]12C(=O)N(c3cccc(Cl)c3)C(=O)N1[C@H](c1ccc(Br)cc1)[C@@H]1C(=O)N(C(C)(C)C)C(=O)[C@@H]12	0.0	98.5*	/	-10.6
CCC(=O)N1[C@H](CN(C)C(C)=O)[C@@H](c2ccc(-c3cccnc3)cc2)[C@@H]1CO	-6.6[16.7 µM]	-14.0	/	1.9
C[C@H]1CN([C@@H](C)CO)S(=O)(=O)c2ccc(-c3ccc(F)cc3)cc2O[C@@H]1CN(C)C(=O)Nc1ccc(F)cc1	25.4[16.7 µM]	-44.1	/	/
CC(C)NC(=O)N1C[C@H]2[C@@H](c3ccccc31)[C@H](CO)N2C(=O)C1CCCC1	0.0[16.7 µM]	-6.3	/	0.2
COc1ccccc1NC(=O)CN1C(=O)CCS(=O)(=O)c2ccccc21	10.1	124.7*	6.7	3.7
CN1CCN(C(=O)C[C@H]2CC[C@@H]3[C@H](COC[C@H](O)CN3S(=O)(=O)c3cccc(F)c3)O2)CC1	-3.1[16.7 µM]	9.7	/	10.2
O=C(Nc1ccc(Br)cc1)C1CCCN1S(=O)(=O)c1cccs1 (configuration not stated)	0.9	139.3*	-1.3	-12.2
COc1ccc(S(=O)(=O)N(C)C[C@H]2OCCCC[C@@H](C)Oc3ccc(NS(C)(=O)=O)cc3C(=O)N([C@@H](C)CO)C[C@@H]2C)cc1	15.3[16.7 µM]	/	/	-0.8
O=C(C1CC1)N1C[C@@H]2[C@H](c3ccccc31)[C@H](CO)N2C(=O)c1ccccc1	14.3[16.7 µM]	-32.6	/	-0.2
COc1ccc(NC(C)=O)cc1S(=O)(=O)Nc1ccc(S(=O)(=O)N2CCCCC2)cc1	125.7*	-0.1	/	2.2
Cc1ccc(S(=O)(=O)Nc2ccc3c(c2)C(=O)N([C@H](C)CO)C[C@@H](C)[C@H](CN(C)C(=O)Nc2c(C)noc2C)OCCCC[C@@H](C)O3)cc1	-8.1[16.7 µM]	/	/	1.8
Cc1ccc(S(=O)(=O)N(C)C[C@H]2OCCCC[C@@H](C)Oc3ccc(NC(=O)CCCN(C)C)cc3C(=O)N([C@@H](C)CO)C[C@H]2C)cc1	-2.8[16.7 µM]	/	/	5.1
COc1ccc(S(=O)(=O)Nc2ccc(S(=O)(=O)N3CCCCC3)cc2)cc1C	251.5*	4.7	-3.6	1.0
OCCNc1nc2ccccc2n1CC(O)c1ccccc1 (configuration not stated)	/	/	-0.5	/
Cc1ccc(-n2c(CSc3nc(C)cc(C)n3)n[nH]c2=S)cc1	-0.6	/	1.1	/
Cn1c(=O)c2cc(S(=O)(=O)NCCC(=O)NCCC3=CCCCC3)ccc2n(C)c1=O	103.5*	/	-0.9	5.4
COc1ccc(N=Cc2sc(O)c3ccccc23)cc1	-2.5	180.1*	-7.3	5.3
C[C@H]1CN([C@@H](C)CO)C(=O)Cc2cc(NC(=O)Nc3ccc(F)cc3)ccc2O[C@H]1CN(C)C(=O)Nc1ccccc1	4.1[16.7 µM]	-2.9	/	-2.4
COc1ccc(S(=O)(=O)N2CCN(CC(=O)c3ccc(O)c(O)c3)CC2)cc1	-6.2	6.6	+	5.6

Compound activity: PubChem, Broad Institute
